The panel holds about 83,000 compounds, 20% with a hit somewhere; the sample as a whole holds those more often.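 For each line, cells grew in 96-well plates with the test compound present at a single concentration for 48 hours.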 A number with no mark means an inactive call. Activity calls are given as the source filed them. Rule for the calls: active = growth percent below 10; inactive = the rest.
How the values were obtained:
Test in all cases: NCI-60 one-dose screen, 48 h (100 = growth as untreated, 0 = no growth, -100 = all killed)
Details in all cases: 10 µM unless noted
NCI-H23 lung = system: NCI-H23 lung
NCI-H226 lung = system: NCI-H226 lung
NCI-H322M lung = system: NCI-H322M lung
HOP-62 NSCLC = system: HOP-62 NSCLC
NCI-H460 lung = system: NCI-H460 lung
HOP-92 NSCLC = system: HOP-92 NSCLC
NCI-H522 lung = system: NCI-H522 lung
A549/ATCC NSCLC = system: A549/ATCC NSCLC
786-0 renal = system: 786-0 renal
COLO 205 colon = system: COLO 205 colon

SMILES | growth (NCI-H23 lung) | growth (NCI-H226 lung) | growth (NCI-H322M lung) | growth (HOP-62 NSCLC) | growth (NCI-H460 lung) | growth (HOP-92 NSCLC) | growth (NCI-H522 lung) | growth (A549/ATCC NSCLC) | growth (786-0 renal) | growth (COLO 205 colon)
COc1ccc(/C=C2\Oc3cc(OCCCN4CCCC4)ccc3C2=O)cc1 | 87.2% | 93% | 93.1% | 89.7% | 68.5% | 82.2% | 85.7% | 90.6% | 93% | 93.5%
CCCCCCCCCCCCNC(=O)[C@H]1CSC(c2cc3ccccc3s2)N1 (stereo not given in full) | -7.5% (active) | 22.8% | 16.6% | -96.3% (active) | -54.8% (active) | 62.5% | 16% | 63.8% | 11.7% | 95.6%
Cc1ccc(-c2nc(C#N)c(S(=O)(=O)n3nc(-c4ccccc4)cc3N)o2)cc1 | 97.4% | 78.3% | 97.3% | 87.6% | 109% | 89.1% | -12% (active) | 94.4% | 84% | -44.1% (active)
C=C1CCC2C3(C)COC(C)(C)OC3CCC2(C)C1C/C=C1/C(=O)OCC1Oc1ccccc1OC (stereo not given) | 92.2% | 79.7% | 96.6% | 105% | 102% | 116% | 17.5% | 97.7% | 99.9% | 102%
C=C1CC2(OC1=O)C(=O)N(CCCN1C(=O)C3(CC(=C)C(=O)O3)c3ccccc31)c1ccccc12 (stereo not given) | 57.6% | 78.7% | 86.1% | 98.2% | 44.3% | -27% (active) | -78% (active) | 83.1% | 20.1% | -58.8% (active)
O=C(Nc1ccc2c(c1)OCO2)C(=O)c1c[nH]c2cc(F)ccc12 | 79.6% | 73% | 65.3% | 54.4% | 41.3% | 42.2% | 61.2% | 48.9% | 57.7% | 83.1%
Cc1[nH]c2ccc(F)cc2c1CCNC(=O)C1CCN(C(=O)c2ccccc2)C1 (stereo not given) | 88.6% [25 µM] | 90.2% [25 µM] | 61.8% [25 µM] | 93.3% [25 µM] | 101% [25 µM] | -0.166% [25 µM] (active) | 95.1% [25 µM] | 97.8% [25 µM] | 89.9% [25 µM] | 101% [25 µM]
O=C1C(Cl)=C(Nc2ccccn2)C(=O)c2ccccc21 | 40.5% | 94.1% | 115% | 46.9% | 62.6% | 102% | 58.3% | 104% | 111% | 97.6%
COc1ccc(-c2nc(/C=N/Nc3cc(C)nc4ccc(Cl)cc34)c(C)o2)cc1 | 42.1% | 75.6% | -92.5% (active) | 83.2% | -89.2% (active) | -84.8% (active) | -85.2% (active) | -91.6% (active) | -87.5% (active) | -72.8% (active)
COc1ccc(C(=O)n2nc(/C=C/c3ccc(O)c(OC)c3)cc2/C=C/c2ccc(O)c(OC)c2)cc1 | 7.96% (active) | 13% | 11.7% | 5.2% (active) | 4.37% (active) | -10.7% (active) | -6.8% (active) | 3.98% (active) | 2.92% (active) | -66.2% (active)
CN(C)CCOC(=O)Nc1ccccc1Cl | 98.3% | 106% | 104% | 101% | 105% | 89.2% | 106% | 112% | 100% | 113%

— PubChem BioAssay (NCI)
